# Measurements taken from PubChem BioAssay AID1159580 (chemical genetic matrix, 2015).
# Among all 5,500 compounds or so, about 2,000 (36%) were called active. Another 18% or so got no clear call; they are omitted. Some of the results follow. Unmarked numbers belong to inactive results. No stated cut-off is given here; in the data, active means normalized growth mostly below about 0.91 (no sharp cut-off); inconclusive means no clear call, values can overlap the other calls; inactive means mostly above about 0.92.
# Assay: chemical genetic growth profiling, strain panel (AID 1159580);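 further: tested at 20 µM; growth read once vehicle control cultures reached saturation at 30 °C; 1 = growth at the plate median or of vehicle wells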
# Conditions: growth OD
structure (smiles),measurement,setting,value
O=c1c(-c2cc(O)c(O)c(O)c2)coc2cc(O)c(O)c(O)c12,normalized growth,"S. cerevisiae deletion strains, locus YJL187C, strain SWE1, stronger effect = lower value",0.975
same,normalized growth,"S. cerevisiae deletion strains, locus YJR043C, strain POL32, stronger effect = lower value",0.752 (active)
same,normalized growth,"S. cerevisiae deletion strains, locus YJR075W, strain HOC1, stronger effect = lower value",0.929
same,normalized growth,"S. cerevisiae deletion strains, locus YKL009W, strain mrt4, stronger effect = lower value",1.07
same,normalized growth,"S. cerevisiae deletion strains, locus YKL068W, stronger effect = lower value",1.01
same,normalized growth,"S. cerevisiae deletion strains, locus YKL085W, strain MDH1 (second series), stronger effect = lower value",1.02
same,normalized growth,"S. cerevisiae deletion strains, locus YKL085W, strain MDH1, stronger effect = lower value",1.02
same,normalized growth,"S. cerevisiae deletion strains, locus YKL160W, strain elf1, stronger effect = lower value",0.952
same,normalized growth,"S. cerevisiae deletion strains, locus YKL190W, strain CNB1, stronger effect = lower value",0.86 (active)
same,normalized growth,"S. cerevisiae deletion strains, locus YKR001C, strain vps1, stronger effect = lower value",0.987
same,normalized growth,"S. cerevisiae deletion strains, locus YKR026C, strain gcn3, stronger effect = lower value",0.995
same,normalized growth,"S. cerevisiae deletion strains, locus YKR091W, strain srl3, stronger effect = lower value",1.02
same,normalized growth,"S. cerevisiae deletion strains, locus YLL001W, strain dnm1, stronger effect = lower value",0.965
same,normalized growth,"S. cerevisiae deletion strains, locus YLL026W, stronger effect = lower value",1.01
same,normalized growth,"S. cerevisiae deletion strains, locus YLL041C, strain sdh2, stronger effect = lower value",1
same,normalized growth,"S. cerevisiae deletion strains, locus YLR027C, strain aat2, stronger effect = lower value",0.974
same,normalized growth,"S. cerevisiae deletion strains, locus YLR039C, strain RIC1, stronger effect = lower value",0.626 (active)
same,normalized growth,"S. cerevisiae deletion strains, locus YLR058C, strain SHM2, stronger effect = lower value",0.377 (active)
same,normalized growth,"S. cerevisiae deletion strains, locus YLR102C, strain apc9, stronger effect = lower value",1
same,normalized growth,"S. cerevisiae deletion strains, locus YLR221C, strain rsa3, stronger effect = lower value",0.981
same,normalized growth,"S. cerevisiae deletion strains, locus YLR258W, strain gsy2, stronger effect = lower value",0.988
same,normalized growth,"S. cerevisiae deletion strains, locus YLR262C, strain YPT6 (second series), stronger effect = lower value",0.889
same,normalized growth,"S. cerevisiae deletion strains, locus YLR262C, strain YPT6, stronger effect = lower value",0.758
same,normalized growth,"S. cerevisiae deletion strains, locus YLR268W, strain sec22, stronger effect = lower value",0.898
same,normalized growth,"S. cerevisiae deletion strains, locus YLR320W, strain mms22, stronger effect = lower value",0.941
same,normalized growth,"S. cerevisiae deletion strains, locus YLR330W, strain CHS5, stronger effect = lower value",0.93
same,normalized growth,"S. cerevisiae deletion strains, locus YLR342W, strain FKS1 (second series), stronger effect = lower value",0.648 (active)
same,normalized growth,"S. cerevisiae deletion strains, locus YLR342W, strain FKS1, stronger effect = lower value",0.954
same,normalized growth,"S. cerevisiae deletion strains, locus YLR357W, strain rsc2, stronger effect = lower value",0.753 (active)
same,normalized growth,"S. cerevisiae deletion strains, locus YLR370C, strain arc18, stronger effect = lower value",0.911
same,normalized growth,"S. cerevisiae deletion strains, locus YLR371W, strain rom2, stronger effect = lower value",0.885 (active)
same,normalized growth,"S. cerevisiae deletion strains, locus YLR384C, strain iki3, stronger effect = lower value",1
same,normalized growth,"S. cerevisiae deletion strains, locus YLR418C, strain cdc73, stronger effect = lower value",0.797 (active)
same,normalized growth,"S. cerevisiae deletion strains, locus YML016C, strain PPZ1, stronger effect = lower value",0.853 (active)
same,normalized growth,"S. cerevisiae deletion strains, locus YML032C, strain rad52, stronger effect = lower value",0.905 (active)
same,normalized growth,"S. cerevisiae deletion strains, locus YML120C, strain ndi1, stronger effect = lower value",0.747 (active)
same,normalized growth,"S. cerevisiae deletion strains, locus YML124C, strain tub3, stronger effect = lower value",0.99
same,normalized growth,"S. cerevisiae deletion strains, locus YMR058W, strain fet3, stronger effect = lower value",0.761 (active)
same,normalized growth,"S. cerevisiae deletion strains, locus YMR078C, strain ctf18, stronger effect = lower value",0.994
same,normalized growth,"S. cerevisiae deletion strains, locus YMR125W, strain sto1, stronger effect = lower value",1.06
same,normalized growth,"S. cerevisiae deletion strains, locus YMR129W, stronger effect = lower value",1.03
same,normalized growth,"S. cerevisiae deletion strains, locus YMR205C, strain PFK2, stronger effect = lower value",0.961
same,normalized growth,"S. cerevisiae deletion strains, locus YMR223W, strain ubp8, stronger effect = lower value",0.94
same,normalized growth,"S. cerevisiae deletion strains, locus YMR231W, strain pep5, stronger effect = lower value",0.821 (active)
same,normalized growth,"S. cerevisiae deletion strains, locus YMR307W, strain GAS1, stronger effect = lower value",0.638
same,normalized growth,"S. cerevisiae deletion strains, locus YNL067W, strain RPL9B, stronger effect = lower value",0.841 (active)
same,normalized growth,"S. cerevisiae deletion strains, locus YNL071W, strain lat1, stronger effect = lower value",1.01
same,normalized growth,"S. cerevisiae deletion strains, locus YNL153C, strain GIM3, stronger effect = lower value",0.582 (active)
same,normalized growth,"S. cerevisiae deletion strains, locus YNL209W, strain ssb2, stronger effect = lower value",0.804 (active)
same,normalized growth,"S. cerevisiae deletion strains, locus YNL233W, strain BNI4, stronger effect = lower value",0.876
same,normalized growth,"S. cerevisiae deletion strains, locus YNL248C, strain rpa49, stronger effect = lower value",0.935
same,normalized growth,"S. cerevisiae deletion strains, locus YNL250W, strain rad50, stronger effect = lower value",0.998
same,normalized growth,"S. cerevisiae deletion strains, locus YNL271C, strain bni1, stronger effect = lower value",0.986
same,normalized growth,"S. cerevisiae deletion strains, locus YNL298W, strain CLA4, stronger effect = lower value",0.974
same,normalized growth,"S. cerevisiae deletion strains, locus YNL307C, strain MCK1, stronger effect = lower value",0.986
same,normalized growth,"S. cerevisiae deletion strains, locus YNL322C, strain KRE1 (second series), stronger effect = lower value",1.01
same,normalized growth,"S. cerevisiae deletion strains, locus YNR049C, strain mso1, stronger effect = lower value",1.01
same,normalized growth,"S. cerevisiae deletion strains, locus YNR052C, strain pop2, stronger effect = lower value",0.695 (active)
same,normalized growth,"S. cerevisiae deletion strains, locus YOL012C, strain htz1",0.414
same,normalized growth,"S. cerevisiae deletion strains, locus YOL147C, strain pex11, stronger effect = lower value",0.865 (active)
same,normalized growth,"S. cerevisiae deletion strains, locus YOR001W, strain rrp6, stronger effect = lower value",0.949
same,normalized growth,"S. cerevisiae deletion strains, locus YOR061W, strain CKA2, stronger effect = lower value",0.87 (active)
same,normalized growth,"S. cerevisiae deletion strains, locus YOR069W, strain VPS5, stronger effect = lower value",0.926 (active)
same,normalized growth,"S. cerevisiae deletion strains, locus YOR070C, strain gyp1, stronger effect = lower value",0.978
same,normalized growth,"S. cerevisiae deletion strains, locus YOR080W, strain dia2, stronger effect = lower value",0.975
same,normalized growth,"S. cerevisiae deletion strains, locus YOR083W, strain WHI5, stronger effect = lower value",0.903
same,normalized growth,"S. cerevisiae deletion strains, locus YOR106W, strain vam3, stronger effect = lower value",0.686 (active)
same,normalized growth,"S. cerevisiae deletion strains, locus YOR136W, strain idh2, stronger effect = lower value",0.987
same,normalized growth,"S. cerevisiae deletion strains, locus YOR144C, strain elg1, stronger effect = lower value",0.915 (active)
same,normalized growth,"S. cerevisiae deletion strains, locus YOR184W, strain ser1, stronger effect = lower value",0.88
same,normalized growth,"S. cerevisiae deletion strains, locus YOR265W, strain rbl2, stronger effect = lower value",1
same,normalized growth,"S. cerevisiae deletion strains, locus YOR270C, strain vph1, stronger effect = lower value",0.572 (active)
same,normalized growth,"S. cerevisiae deletion strains, locus YOR290C, strain snf2, stronger effect = lower value",0.344 (active)
same,normalized growth,"S. cerevisiae deletion strains, locus YOR316C, strain cot1, stronger effect = lower value",1
same,normalized growth,"S. cerevisiae deletion strains, locus YPL051W, strain arl3, stronger effect = lower value",0.817 (active)
same,normalized growth,"S. cerevisiae deletion strains, locus YPL055C, strain LGE1, stronger effect = lower value",0.783
same,normalized growth,"S. cerevisiae deletion strains, locus YPL078C, strain atp4, stronger effect = lower value",0.856 (active)
same,normalized growth,"S. cerevisiae deletion strains, locus YPL106C, strain sse1, stronger effect = lower value",0.91
same,normalized growth,"S. cerevisiae deletion strains, locus YPL240C, strain hsp82, stronger effect = lower value",0.988
same,normalized growth,"S. cerevisiae deletion strains, locus YPL241C, strain CIN2, stronger effect = lower value",0.948
same,normalized growth,"S. cerevisiae deletion strains, locus YPR119W, strain clb2, stronger effect = lower value",1.02
same,normalized growth,"S. cerevisiae deletion strains, locus YPR141C, strain kar3, stronger effect = lower value",1
same,normalized growth,"S. cerevisiae deletion strains, locus YPR163C, strain tif3, stronger effect = lower value",0.998
same,normalized growth,"S. cerevisiae deletion strains, locus YPR167C, strain met16, stronger effect = lower value",1.01
same,normalized growth,"S. cerevisiae deletion strains, strain wtn01, stronger effect = lower value",0.934
same,normalized growth,"S. cerevisiae strains, strain wild type, stronger effect = lower value",0.78 (active)
